Assay outcomes deposited in PubChem by National Center for Advancing Translational Sciences (NCATS).
Glioma ERSR ind – qHTS for Inducers of the Endoplasmic Reticulum Stress Response (ERSR) in Human Glioma: qHTS | U87-MG GRP78 promoter luciferase reporter, 16 h | Potency, µM, without a hit: top-dose activation, usual class: activators | 0.02% of 420,000 active; note: series mostly up to about 76 µM; % of control where 0% means no effect; nearly all actives have a fitted effect of over 35% in size
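Stably transfected U87-MG human glioma cells carrying a GRP78-based luminescent sensor were seeded at 1000 cells/well, pin-dosed with compounds and incubated 16 h. Luciferase reagent was then added, and end-point luminescence was read after 10 min at room temperature.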
12-LOX inh – Primary qHTS assay for inhibitors of human arachidonate 12S-lipoxygenase (ALOX12): Round 2 | Polyunsaturated fatty acid lipoxygenase ALOX12 (Homo sapiens), P18054 | purified 12hLO, xylenol orange hydroperoxide absorbance | Potency, µM (titrated, usually from 108 µM), inactives show top-dose activity change, negative = inhibition, most hits filed as inhibitors | 1.1% of 580,000 active | AID 1671190, 2021; note: % is set by controls: 0 for no effect and ±100 for the full control effect
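Hydroperoxide product was detected by ferrous iron/xylenol orange as the 573 to 405 nm absorbance ratio. Arachidonic acid at 40 uM (final) was turned over for 30 min at room temperature by 150 nM human 12hLO, pH 7.0 Hepes buffer, after 15 min compound preincubation.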
BCR signal inh – qHTS Assay to Find Inhibitors of Chronic Active B-Cell Receptor Signaling. ABC-DLBCL IkBa-CBG/CBR reporter, luminescence ratio, 4 h. Potency, µM (doses to about 46.1 µM), for the others: at the highest dose activity change, negative = inhibition, most hits filed as inhibitors. 0.05% of 340,000 active; active = well fitted inhibition curve with a large enough effect in the signal ratio, with a control signal flat, not every such curve was filed as active; inconclusive = small, poorly fitted or top-dose-only effect, or effect the other way, or a change in a side signal; the % refers to the signal ratio;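 note: plate controls were basal doxycycline-induced cells for no effect and cells given 10 µM MG132 for full effect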
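Concentration-response series (up to 46 uM) were applied to TMD8 dual-reporter cells for 4 h at 37C with doxycycline. Green/red ratio, after filter-overlap correction, defined %Activity; red signal alone was normalised to basal cells and zero luminescence.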
Anesthetic bind – qHTS Assay for Identification of Novel General Anesthetics; AID 485281, 2010; Potency, µM (highest dose often 77.5 µM), for the others: at the highest dose activity change, negative = displacement, usual class: inhibitors; apoferritin/1-aminoanthracene competitive binding, fluorescence; Ferritin light chain (Equus caballus), P02791; 0.074% of 350,000 active; note: % is set by controls: 0 for no effect and ±100 for the full control effect; nearly all actives have a fitted effect of over 20% in size
Target sequence (P02791 2-175 limits assumed): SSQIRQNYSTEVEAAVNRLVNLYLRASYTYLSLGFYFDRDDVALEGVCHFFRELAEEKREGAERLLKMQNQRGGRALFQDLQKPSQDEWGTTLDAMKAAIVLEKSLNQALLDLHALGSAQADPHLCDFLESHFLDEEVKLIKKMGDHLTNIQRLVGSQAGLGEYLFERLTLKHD
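Concentration-response curves derived by four-parameter Hill fitting of normalized fluorescence, where compounds displaced 1-AMA from 10 uM horse apoferritin following a brief 10 min room-temperature incubation; propofol titration acted as positive control.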
* = called active by the depositor; ? = inconclusive; / = no result given; ! = a repeat was not active; [ ] = dose if it differs, or a comment. This is a sample that favours compounds with a hit; in the whole collection about 1.1% have one here. Unless noted, calls come from the whole dose curve; as a rule, active = well fitted curve in the direction sought with a large enough effect; inconclusive = small, poorly fitted or top-dose-only effect, or another doubt; inactive = no such curve, though single readings can be large; an effect the other way counts as inactive or inconclusive. Potency is the fitted concentration of half-maximal effect.

SMILES	Glioma ERSR ind	12-LOX inh	BCR signal inh	Anesthetic bind
CC1CCCN(c2ccc(C(=O)O)cc2NS(=O)(=O)c2ccc(Br)s2)C1 (configuration not stated)	/	5.6µM*	/	/
Cc1ccc(NC(=O)c2nn(C)c3c2CCc2sccc2-3)cc1F	/	-6%	/	/
c1ccc(COc2ccc(OCCn3cncn3)cc2)cc1	-4%	22%	2%	-9%
O=C(NCC(=O)N1CCN(c2ccccc2O)CC1)c1ccc2c(c1)OCO2	-3%	32µM*	0%	-5%
O=[N+]([O-])c1ccc(Cl)c(CN2CCC(O)CC2)c1	-5%	-12%	-3%	9%
Cc1ccc(S(=O)(=O)c2nc(-c3ccco3)oc2SC(C)C)cc1	-4%	32µM*!	9%	-16%
COc1ccc2nc(Nc3sc4c(c3C(N)=O)CCCC4)sc2c1	6%	22µM*	?	-4%
c1ccc(OCCCCN2CCC(c3nc4ccccc4s3)CC2)cc1	/	0.89µM*	/	/
CCCCc1ccc(/C=C(\C#N)C(N)=S)s1	2%	40µM*	-4%	?
O=S(=O)(N1CCOCC1)N1CCCC(c2ccccc2)(c2ccccc2)C1	/	53%	/	/
Cc1cc(C)cc(NC(=S)Nc2ccccn2)c1	-1%	6.3µM*	?	-7%
Cc1c(C)c2ccc(OCC(=O)NCCc3ccc(S(N)(=O)=O)cc3)c(C)c2oc1=O	/	-48%	/	/
COc1ccc(Br)cc1/C=c1\sc2nc(-c3ccco3)nn2c1=O	-6%	22µM*	19%	-7%
CC(=O)c1cccc(NC(=S)NC(=O)c2cccc(C)c2)c1	4%	32µM*	-9%	-6%
O=C(Cn1nnc(-c2ccccc2)n1)N1CCC(c2nc3ccccc3s2)CC1	/	40µM*	/	/
C=CCn1c(SCCC)nc2c1c(=O)n(C)c(=O)n2C	/	-19%	/	/
CCCCCNC(=O)CCCC(=O)NCCCCC	/	7%	/	/
Cc1ccc(C=Nc2ccc(C(C)C)cc2)s1	/	7%	/	/
COc1ccc2[nH]c3c(=O)n(CCCCC(=O)NCCN4CCCC4)c(=S)[nH]c3c2c1	-5%	14µM*	?	-9%
CCSc1oc(-c2ccc(C)cc2)nc1S(=O)(=O)c1ccccc1	/	32µM*	/	/
CCC(=O)N1Cc2ccccc2CC2(CCN(CCc3ccc(C)cc3)CC2)C1	/	35µM*	/	/
COc1cc2c(c(OC)c1)C(c1cccc(Cl)c1Cl)C1=C(CCCC1=O)N2 (configuration not stated)	/	-18%	/	/
Clc1ccc(C2C=C(c3ccccc3)Nc3nnnn32)c(Cl)c1 (configuration not stated)	/	18µM*	/	/
O=C(Nc1ccncn1)[C@@H]1C[C@@H](c2cccc(C(F)(F)F)c2)N(CC2CCOCC2)C1	/	-11%[176 µM]	/	/
COc1ccc(N(C)C(=O)c2ccc3ccccc3n2)cc1OC	/	4%	/	/
SMILES	Glioma ERSR ind	12-LOX inh	BCR signal inh	Anesthetic bind
O=C(CNC(=O)c1ccccc1Cl)NCC(c1cccs1)N1CCOCC1 (configuration not stated)	-1%	-3%	-3%	/
Cc1cccc2c1N(Cc1ccccc1OC(C)C)C(=O)C2=O	/	14%	/	/
CSc1nc(-c2ccco2)nn1C(=O)c1cccs1	-5%	-3%	0%	-20%
CCc1nnc(N/N=C/c2c(C)[nH]c3ccccc23)n1N	-3%	32µM*	-10%	-8%
O=C(N/N=C\c1cc(Br)cs1)c1ccc(Cl)cc1	/	12%	/	/
S=C(NCCCN1CCOCC1)NN=C1c2ccccc2-c2ccccc21	-3%	45µM*	/	/
C=CCn1cc2c3c(cccc31)[C@H](CC(C)C)N[C@H](C(=O)NC1CCCC1)C2	/	-4%[176 µM]	/	/
Cc1ccc(C(=O)N2CCN(c3ccc(NC(=S)NC(=O)c4cccs4)cc3)CC2)cc1	-3%	11µM*	18%	?
Fc1cccc(Cl)c1C1NC(=S)NC2=C1CCc1ccccc12 (configuration not stated)	/	40µM*	/	/
CN(C)CCNC(=O)c1cccc2ccc(-c3ccc(-c4ccccc4)cc3)nc12	10%	40µM*	/	/
Cc1cccc(C(=O)NC(=S)Nc2ccc(N3CCOCC3)cc2)c1	3%	45µM*	0%	-10%
CCOc1cc(CNc2ccccc2)cc(Br)c1OCc1ccc(F)cc1	-5%	-10%	?	106%
O=C(NC(=S)NC(CO)Cc1ccccc1)c1ccc(F)cc1 (configuration not stated)	18%	40µM*	?	-10%
CCc1c(C)sc(NC(=O)C2CCCCC2)c1C#N	/	8.9µM*	/	/
CS(=O)(=O)N1CCc2cc(C(=O)Nc3ccc(-c4nnc5n4CCCCC5)cc3)ccc21	/	-14%	/	/
NCCOc1ccc(C23CC4CC(CC(C4)C2)C3)cc1	-15%	?	2%	11µM*
COc1ccc(/C=C2\SC(=S)N(CCCC(=O)N3CCOCC3)C2=O)cc1	-12%	45µM*	/	/
O=C(NCCNC1CCCCC1)c1ccco1	-5%	?	-7%	5%
COc1ccc(S(=O)(=O)Nc2nc3ccccc3nc2Nc2cccc(C(F)(F)F)c2)cc1	/	-18%	/	/
CCc1nc2nc(C)c(NS(=O)(=O)c3cccs3)c(=O)n2[nH]1	-3%	6.3µM*	?	11%
CCOC(=O)C(=O)Nc1ccc(OCC(C)C)cc1	/	3%	/	/
COc1ccc(Nc2nc(-c3c(C)nc4ncccn34)cs2)cc1	-5%	?	3.5µM*	?
CCS(=O)(=O)c1ccc2oc(Nc3cc(C)cc(C)c3)nc2c1	0%	13%	?	?
COc1cc(C#N)ccc1OC(C)C(=O)c1ccc(Cl)cc1 (configuration not stated)	/	-15%	/	/
C(#CCN1CCN(Cc2ccccc2)CC1)COCCOCc1ccccc1	/	-1%	/	/
SMILES	Glioma ERSR ind	12-LOX inh	BCR signal inh	Anesthetic bind
Clc1ccc(CN2CCCCCC2)cc1	-5%	0.79µM*	0%	-3%
O=C1NC[C@H](Cc2ccc(O)cc2)N(C[C@@H]2CCCN2C[C@H](Cc2ccccc2)N2C[C@H](Cc3ccc(O)cc3)N(CC3CCCCCC3)C(=O)C2=O)C1=O	/	25µM*	/	/
CCc1nc2c(OCCC3CCCCC3)cccn2c1N(C)C(=O)c1ccc(C)cc1	5%	45µM*	/	/
CCOc1ccccc1Nc1cc(C)nc2nc(C)nn12	1%	5.6µM*	?	8%
O=C(O)C1CCCN1S(=O)(=O)c1ccc(Br)s1 (configuration not stated) (tested in a mixture with another compound)	-7%	-4%[57.4 µM]	?	2%
O=S(=O)(c1ccc(NC(=S)NCCC(c2ccccc2)c2ccccc2)cc1)N1CCOCC1	-3%	45µM*	-1%	10%
O=C1CC(/C=C/c2ccco2)=Nc2ccccc2N1	1%	/	18%	-19%
